{"source": "PubChem BioAssay (NCI)", "note": "Compounds without any hit were thinned out: in the full panel of roughly 83,000, 20% have a hit.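 Step 1: grow cells in 96-well plates. Step 2: add test compound at a single concentration. Step 3: incubate 48 h. Step 4: record percent growth.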 Values without a mark were called inactive. The source made the active and inactive calls.", "data": [{"system": "NCI-H226 lung", "assay": "NCI-60 one-dose screen, 48 h (100 = growth as untreated, 0 = no growth, -100 = all killed)", "details": "10 µM unless noted", "experimental": "Growth inhibition of the NCI-H226 human Non-Small Cell Lung tumor cell line is measured as a screen for anti-cancer activity. Cells are grown in 96 well plates and exposed to the test compound for 48 hours. Compounds are tested at a single concentration, which is 10^-5 M for most compounds. The reported endpoint is percent growth (GI% or GIPRCNT), where numbers from 0 - 100% represent growth inhibition, and numbers from -100% - 0 represent cell death. For example, a value of 40 represents 60% growth inhibition. A value of 0 means no net growth occurred over the course of the experiment. A value of -40 indicates 40% of cells at the beginning of the experiment died by the end of the experiment. A value of -100 means all cells are dead at the end of the experiment.\nNCI-60 Human Tumor Cell Lines Screen was performed using the standard one-dose NCI protocol, which is described in more detail at https://dtp.cancer.gov/discovery_development/nci-60/default.htm.\nCompounds with GIPRCNT values below 10 were considered active. Activity score was based on GIPRCNT using the following formula: […]\nScore is 0 for GIPRCNT values of 100 or above, 50 for GIPRCNT values of 0, and 100 for GIPRCNT values of -100.", "values": [{"molecule": "NNC(=O)/C(=C\\c1ccc([N+](=O)[O-])cc1)CC(=O)c1ccc(Cl)c(Cl)c1", "growth": "69.2%"}, {"molecule": "C=C1C(=O)O[C@H]2[C@H]1CC/C(COC(=O)/C=C/c1c[nH]c3ccccc13)=C\\CC[C@@]1(C)O[C@@H]21", "growth": "-71.4% (active)"}, {"molecule": "CCCCCCOc1ccc(/C=N/Nc2cc(C)nc3ccc(Br)cc23)cc1", "growth": "71.1%"}, {"molecule": "COc1ccc2c(c1)c(CC(=O)NCCOCCOCC(=O)Nc1ccc(OC)c(C(N)=O)c1O)c(C)n2C(=O)c1ccc(Cl)cc1", "growth": "91.5%"}, {"molecule": "C#CCNC(=O)[C@H](Cc1ccccc1)NC(=O)[C@]12CC[C@@H](C(=C)C)[C@@H]1[C@H]1CC[C@@H]3[C@@]4(C)Cc5c([nH]c6ccccc56)C(C)(C)[C@@H]4CC[C@@]3(C)[C@]1(C)CC2", "growth": "90.2%"}, {"molecule": "O=c1[nH]nc(-c2ccc(Br)cc2)cc1Cc1ccc(O)cc1", "growth": "85.6%"}, {"molecule": "O=C1CCC(NC(=S)Nc2ccccc2)N1", "note": "(stereo not given)", "growth": "103%"}, {"molecule": "COc1cc(C(=O)/C=C/c2c(C)n([O-])c3ccc(Cl)cc3[n+]2=O)cc(OC)c1OC", "growth": "93.2%"}, {"molecule": "COc1nc(N)nc(-n2c(-c3ccc(C)cc3)nc3ccccc32)c1NCc1ccc(C)cc1", "growth": "89%"}, {"molecule": "COc1ccc(Cl)cc1NC(=O)c1c(NC(=O)C(F)(F)C(F)(F)F)sc2c1CCCCC2", "growth": "-5.37% (active)"}, {"molecule": "COc1ccc(Cc2nc3cc(OC)c(OC)cc3c(=O)[nH]2)cc1", "growth": "98%"}, {"molecule": "COc1ccc(C(=O)c2cc3c(N)c(C(=O)Nc4cccc5ccccc45)sc3nc2C)cc1", "growth": "47.4%"}, {"molecule": "COc1ccc(/C=C/c2n[nH]c3ccc(N4CCOC4=O)cc23)cc1", "growth": "6.06% (active)"}, {"molecule": "c1ccc(-c2nnc(Nc3ccc4c(c3)OCCO4)o2)c(NCc2ccncc2)c1", "growth": "-9.34% (active)"}, {"molecule": "CC(=O)[C@@H]1CC[C@]2(C(N)=O)CC[C@]3(C)[C@H](CC[C@@H]4[C@@]5(C)CCC(=O)C(C)(C)[C@@H]5CC[C@]43C)[C@@H]12", "growth": "102%"}, {"molecule": "C1=C2CNCC3=Cc4ccc5ccccc5c4OC23Oc2c1ccc1ccccc21", "growth": "67.7%"}, {"molecule": "Brc1ccc(C2CC(c3cccc(Nc4ccncc4)c3)=NN2c2ccccc2)cc1", "note": "(stereo not given)", "growth": "95%"}, {"molecule": "O=C(N=Nc1c(O)[nH]c2ccc(F)cc12)c1cc2ccccc2[nH]1", "growth": "94.6%"}, {"molecule": "CC(=O)N1N=C(c2cccc(Nc3ccncc3)c2)CC1c1ccc2c(c1)OCO2", "note": "(stereo not given)", "growth": "94.6%"}, {"molecule": "CC1(c2ccccc2)NC(=O)N(CC(=O)Nc2cccc(I)c2)C1=O", "note": "(stereo not given)", "growth": "72.2%"}, {"molecule": "CCOC(=O)c1c(SC)nn(-c2cc(=O)[nH]c3ccc(Br)cc23)c1N", "growth": "99.2%"}, {"molecule": "CC[N+](CC)(CCCC(C)[N+]1(Cc2ccccc2)C(C)=CC=C1C)Cc1ccccc1", "note": "(stereo not given)", "growth": "81.2%"}, {"molecule": "Cc1ccc2[nH]c(=O)cc(-n3nncc3COc3ccc(C=O)cc3)c2c1", "growth": "90.3%"}, {"molecule": "Cc1cc2nc(-c3ccccc3)c(-c3ccccc3)nc2cc1C", "growth": "94.9%"}, {"molecule": "O=C1CCCCCCCCC(O)C(O)CCCC(c2cccs2)O1", "note": "(stereo not given)", "growth": "99.5%"}, {"molecule": "COc1ccc(C(=O)c2cc3c(N)c(C(=O)Nc4cccc(Cl)c4C)sc3nc2C)cc1", "growth": "44%"}, {"molecule": "O=C(CCN1CCCC1)Nc1ccc2c(NCc3ccc(F)cc3)c3ccccc3nc2c1", "growth": "4% (active)"}, {"molecule": "COc1ccc(-c2ncc(-c3ccccc3)[nH]2)cc1OC", "growth": "100%"}, {"molecule": "Fc1cc(C2=NNC(c3ccc[nH]3)C2)ccc1-n1ccc(C(F)(F)F)n1", "note": "(stereo not given)", "growth": "83.9%"}, {"molecule": "COC(=O)C1=C(C(=O)ONCCN(C)C)C2C=CC1(C(Cc1ccccc1)Nc1ccc(F)cc1)O2", "note": "(stereo not given)", "growth": "108%"}, {"molecule": "CC(C)(C)CC(C)(C)Nc1c(-c2ccc3c(c2)OCO3)nc2cnccn12", "growth": "90.1%"}, {"molecule": "O=C(Nc1cccc(Cl)c1)c1cc(Cl)ccc1O", "growth": "-2.52% (active)"}, {"molecule": "COc1cc(NCCCN(CC(C)C)C2CCCC2)c2ncccc2c1", "growth": "58.3%"}, {"molecule": "CN(C)c1ccc(-c2c(C#N)c(N)n3nc(N)c(C#N)c3c2C#N)cc1", "growth": "86%"}, {"molecule": "COc1ccc(-c2c[nH]c(C(=O)O)c2-c2cc(OC)c3c(c2OC)OCO3)cc1", "growth": "95.3%"}, {"molecule": "C=CCn1c(SCC(=O)Nc2ccc(C(=O)/C=C/c3cc(OC)c(OC)c(OC)c3)cc2)nnc1-c1cc(-c2ccc(S(C)(=O)=O)cc2)nc2ccccc12", "growth": "85.3%"}, {"molecule": "COc1cccc(CNCCN2C(=O)c3ccc4c5c(ccc(c35)C2=O)C(=O)N(CCNCc2cccc(OC)c2)C4=O)c1", "growth": "95.8%"}, {"molecule": "O=C1Nc2ccccc2/C1=C\\c1cccc(/C=C2/C(=O)Nc3ccccc32)n1", "growth": "2.74% (active)"}, {"molecule": "Cc1c(C2=CCCCC2)c2ccccn2c1C(=O)c1cccc(S(=O)(=O)N2CCOCC2)c1", "growth": "93.2%"}, {"molecule": "CC(Oc1ccc(C(=O)NS(=O)(=O)C(C)(C)C)cc1C(F)(F)F)c1ccc(Oc2ccccc2)cn1", "note": "(stereo not given)", "growth": "81.5%"}]}]}
